PubChem BioAssay (NCI)
This is part of a sample that, as a whole, favours compounds with a hit. Of some 83,000 tested, about 20% had one in any assay.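 Negative percent growth values reflect cell death: -40 means 40% of the cells present at the start died, and -100 means all died.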 Values without a mark were called inactive. The source made the active and inactive calls. How the source made its calls: active means growth percent below 10; inactive means the rest.

tested on: HCT-15 colon; assay: NCI-60 one-dose screen, 48 h (100 = growth as untreated, 0 = no growth, -100 = all killed); conditions: 10 µM

Compound | growth
COc1cccc(O)c1O | 38.4%
CC(=O)/C(Cc1ccccc1)=N/O | 99.7%
C=CCNC(=O)c1ccc(OC)cc1 | 108%
C/C(=N/NC(N)=O)c1ccco1 | 102%
COCCOC(=O)c1ccc(C(C)C)cc1 | 99.5%
C[N+](C)=c1ccc2nc3c(cc(Nc4ccccc4)c4ccccc43)oc-2c1 | 56.7%
Cc1cccc(CO)c1 | 105%
Nc1nc(N)c(N=Nc2ccc(C(=O)O)cc2)c(N)n1 | 109%
COCCOCCCl | 99.3%
Nc1ncnc2[nH]ncc12 | 5.92% (active)
O=[N+]([O-])c1ccc(-c2ncc(-c3ccc(Br)cc3)o2)cc1 | 96.5%
CCOC(=O)CSc1c([N+](=O)[O-])ncn1C | 93.7%
CC(C)(O)C#CC#CC(C)(C)O | 97.7%
COc1cc(C2NC(=O)C(C#N)=C(Nc3cccc(C)c3)S2)ccc1O (stereo not drawn) | 111%
CCOC(=O)Nc1nn[nH]n1 | 91.7%
O=C(NN=C1CCCCC1)C(=O)NN=C1CCCCC1 | 108%
O=C(CCl)Nc1ccc2c(c1)C(=O)c1ccc(NC(=O)CCl)cc1C2=O | -86.6% (active)
CCCCOC(=O)c1ccc(C(C)C)cc1 | 101%
O=C(NC1CCCCC1)OCc1c(COC(=O)NC2CCCCC2)c(-c2ccc(Cl)c(Cl)c2)n2c1CCC2 | 33.6%

Compound | growth
N#CCCN(CCCN1CCOCC1)CN1C(=O)c2ccccc2C1=O | 104%
Cc1ccccc1N=C(c1ccccc1)C1C(=O)c2ccccc2C1=O | 58.7%
O=c1[nH]cc(Cl)cc1O | 64.4%
CC(C)OC(C(=O)O)c1ccccc1 (stereo not drawn) | 97.8%
CCCOC(=O)C(O)c1ccccc1 (stereo not drawn) | 97.5%
COc1ccccc1NC(=O)c1cc2cc(Br)ccc2cc1O | 7.97% (active)
OCCN1CCOCC1 | 96.3%
OCC1OC(OC2C(O)C(CO)OC2(CO)OC2OC(CO)C(O)C(O)C2O)C(O)C(O)C1O (stereo not drawn) | 107%
Cc1ccc(Cl)cc1NC(=O)N(C)CCO | 110%
CCOC(=O)C(O)C(O)C(=O)OCC (stereo not drawn) | 99.1%
O=c1cc(-c2ccccc2)nc2cc(-c3ccco3)[nH]n12 | 67.8%
S=c1[nH]ccn1-c1ccccc1Cl | 107%
C[N+](C)(C)C(=O)c1ccccc1 | 101%
CCc1ccc(/C(C#N)=C/C=C/c2ccccc2)cc1 | 38.7%
O=C(O)c1ccnc(Br)c1 | 106%
S=c1nn[nH]c2ccccc12 | 103%
O=[N+]([O-])c1ccc(CO)cc1 | 98%
O=C1C=C(O)C(=O)C=C1O | 107%
C#Cc1cccc(NC(=O)c2ccc(Cl)cc2Cl)c1 | 87.6%
